Measurements: PubChem BioAssay
Values joined by “and” are separate entries in the source; they are usually repeats but may differ in a detail not shown here. Identical values can stand only once. Active and inactive are the calls of the source.

What was measured:
[1] = system: Plasmodium falciparum Sir2 (PF13_0152, Sir2A); test: Plasmodium falciparum Sir2A binding compounds – biochemical, small-molecule microarray, 635 nm fluorescence, primary screen (AID 1098); details: fluorescence 635 nm, higher = more signal;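 note: score merges spot fluorescence intensity with its signal-to-noise ratio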
[2] = probe aDKK1 binding to arrayed compounds – biochemical, biotinylated probe, 635/667 nm fluorescence, primary screen (AID 1099); details: small-molecule microarray, higher = more signal;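 note: score merges 667nm spot fluorescence with signal to noise across triplicate slides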
[3] = probe aCHRDL2 binding to arrayed compounds – biochemical, biotinylated probe, 635/667 nm fluorescence, primary screen (AID 1100); details: small-molecule microarray, higher = more signal
[4] = change in splice reporter luminescence, either direction, cell-based, HEK293, spliceosome inhibition project, primary screen (AID 1101); details: HEK293 splicing luciferase reporter, 24 h, higher = more signal, called active from +8 up or from −8 down;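 note: HEK293 cells carrying a splicing-competent luciferase reporter gene; test concentration not given here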
[5] = target: Fibroblast growth factor 10 (Homo sapiens) (UniProt O15520); test: compounds binding fibroblast growth factor 10 – biochemical, small-molecule microarray, 635 nm fluorescence, primary screen (AID 1102); details: FGF10 binding, fluorescence 635 nm, higher = more signal
[6] = system: glycogen synthase kinase-3 (GSK3A per assay name; protocol says GSK3B); test: compounds binding glycogen synthase kinase-3 – biochemical, small-molecule microarray, 635 nm fluorescence, GSK3A, primary screen (AID 1103); details: fluorescence 635 nm, higher = more signal; note: the record names both GSK3A and GSK3B
[7] = target: Epidermal growth factor receptor (Homo sapiens) (UniProt P00533); test: compounds binding epidermal growth factor receptor – biochemical, small-molecule microarray, 635 nm fluorescence, primary screen (AID 1104); details: EGFR binding, higher = more signal;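 note: score merges 667 nm emission intensity with spot signal to noise over triplicate slides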
[8] = target: Follistatin-related protein 3 (Homo sapiens) (UniProt O95633); test: compounds binding follistatin-related protein 3 – biochemical, small-molecule microarray, 635 nm fluorescence, primary screen (AID 1105); details: FSTL3 binding, higher = more signal;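 note: score merges emission near 667 nm and signal to noise per printed spot across three slides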
[9] = target: Dickkopf-related protein 1 (Homo sapiens) (UniProt O94907); test: small molecules binding DKK1 protein – biochemical, small-molecule microarray, 635 nm fluorescence scan, primary screen (AID 1106); details: higher = more signal;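 note: score merges emission near 667 nm with signal to noise over three replicate slides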
[10] = system: Inhibin beta A chain (activin A); test: small molecules binding activin A – biochemical, small-molecule microarray, 635 nm fluorescence scan, primary screen (AID 1107); details: INHBA, higher = more signal;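 note: mouse activin A protein probed at 4.33 µg/mL on printed slides; score merges bound-protein fluorescence near 667 nm with spot signal-to-noise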
[11] = system: Human papillomavirus type 1a protein E7 (residues 44-93); test: small molecules binding HPV E7 44-93 – biochemical, small-molecule microarray, residues 44-93, 635 nm fluorescence, primary screen (AID 1108); details: fluorescence 635 nm, higher = more signal;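 note: E7 fragment applied at 1 µg/mL in TBST for 1 h at 4 C; score combines spot fluorescence with its signal to noise ratio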
[12] = hepatitis C replication reporter changes, two-sided – Huh7 cells, luciferase reporter, HCV replication inhibitor project, primary screen (AID 1109); details: Huh7 HCV replicon luciferase reporter, 48 h; higher = more signal;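 note: huh7 hepatoma cells harbouring a luciferase neomycin HCV replicon reporter; luciferase luminescence as measure of HCV replicon replication; test concentration not given here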
[13] = target: Left-right determination factor 2 (Homo sapiens) (UniProt O00292); test: small molecules binding LEFTY2 protein – biochemical, small-molecule microarray, 635 nm fluorescence scan, primary screen (AID 1110); details: higher = more signal
[14] = target: Calmodulin-1 (Homo sapiens) (UniProt P0DP23); test: small molecules binding calmodulin-1 with EGTA – biochemical, small-molecule microarray, Cy5-labelled CALM1, profiling panel (AID 1111); details: Cy5-CALM1 binding fluorescence, higher = more signal;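 note: labelled calmodulin applied in Tris saline Tween buffer holding calcium plus EGTA and DTT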
[15] = target: Calmodulin-1 (Homo sapiens) (UniProt P0DP23); test: small molecules binding Ca-loaded calmodulin-1 – biochemical, small-molecule microarray, Cy5-labelled CALM1, plus calcium, artefact control for SMM control-protein annotation, profiling panel (AID 1112); details: Cy5-CALM1 binding fluorescence, higher = more signal;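 note: score merges spot fluorescence with signal to noise from triplicate slides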
[16] = probe aWnt5a binding to arrayed compounds – biochemical, biotinylated probe, 635/667 nm fluorescence, primary screen (AID 1113); details: small-molecule microarray, higher = more signal;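 note: score merges 667 nm fluorescence intensity with signal-to-noise per printed feature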
[17] = probe aShh binding to arrayed compounds – biochemical, biotinylated probe, 635/667 nm fluorescence, primary screen (AID 1114); details: small-molecule microarray, higher = more signal;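 note: probe is biotin-labelled aShh protein from a stem cell growth factor screen; measures binding of labelled protein to compounds printed on the slide; score merges feature fluorescence at 667 nm with signal-to-noise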
[18] = probe aNog binding to arrayed compounds – biochemical, biotinylated probe, 635/667 nm fluorescence, primary screen (AID 1115); details: small-molecule microarray, higher = more signal;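 note: probe is biotinylated aNog protein used at 0.15 µg/mL for 1 h at 4 C; z-score combines 667 nm fluorescence of each spot with its signal to noise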
[19] = target: Torsin-1A-interacting protein 1 (Homo sapiens) (UniProt Q5JTV8); test: compound microarray binding of lysate hLAP1 – cell lysate, small-molecule microarray, COS7 lysate, 635/667 nm fluorescence, primary screen (AID 1116); details: 635 nm fluorescence, higher = more signal
[20] = target: Alpha-bungarotoxin (Bungarus multicinctus) (UniProt P60615); test: compounds binding labelled alpha-BTX control protein – biochemical, small-molecule microarray, Alexa647 label, 635/667 nm fluorescence, artefact control for SMM control protein annotation, profiling panel (AID 1117); details: alpha-BTX-A647 binding fluorescence, higher = more signal
Chain of Alpha-bungarotoxin (Bungarus multicinctus) (P60615 whole entry, looked up): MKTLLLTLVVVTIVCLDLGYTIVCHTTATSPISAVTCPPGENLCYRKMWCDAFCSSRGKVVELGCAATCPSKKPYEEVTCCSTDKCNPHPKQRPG

Chain of Follistatin-related protein 3 (Homo sapiens) (O95633 whole entry, looked up): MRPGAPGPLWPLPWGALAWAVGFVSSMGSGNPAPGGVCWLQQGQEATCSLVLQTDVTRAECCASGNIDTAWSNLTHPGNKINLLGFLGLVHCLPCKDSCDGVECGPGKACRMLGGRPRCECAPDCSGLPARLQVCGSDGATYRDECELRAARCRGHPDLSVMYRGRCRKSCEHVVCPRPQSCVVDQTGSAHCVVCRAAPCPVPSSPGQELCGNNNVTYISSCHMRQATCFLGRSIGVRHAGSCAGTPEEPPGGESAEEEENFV
Chain of Left-right determination factor 2 (Homo sapiens) (O00292 whole entry, looked up): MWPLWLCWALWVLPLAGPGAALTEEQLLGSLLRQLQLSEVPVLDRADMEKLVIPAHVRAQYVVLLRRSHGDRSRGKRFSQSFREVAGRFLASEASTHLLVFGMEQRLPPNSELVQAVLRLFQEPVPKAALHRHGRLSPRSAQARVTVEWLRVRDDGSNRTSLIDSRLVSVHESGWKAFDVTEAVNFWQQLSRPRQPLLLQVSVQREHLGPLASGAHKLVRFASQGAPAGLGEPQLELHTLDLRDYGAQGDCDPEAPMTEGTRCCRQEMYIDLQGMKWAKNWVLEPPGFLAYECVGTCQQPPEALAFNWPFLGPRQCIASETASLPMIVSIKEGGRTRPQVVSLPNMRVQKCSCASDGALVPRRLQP
Chain of Torsin-1A-interacting protein 1 (Homo sapiens) (Q5JTV8 whole entry, looked up): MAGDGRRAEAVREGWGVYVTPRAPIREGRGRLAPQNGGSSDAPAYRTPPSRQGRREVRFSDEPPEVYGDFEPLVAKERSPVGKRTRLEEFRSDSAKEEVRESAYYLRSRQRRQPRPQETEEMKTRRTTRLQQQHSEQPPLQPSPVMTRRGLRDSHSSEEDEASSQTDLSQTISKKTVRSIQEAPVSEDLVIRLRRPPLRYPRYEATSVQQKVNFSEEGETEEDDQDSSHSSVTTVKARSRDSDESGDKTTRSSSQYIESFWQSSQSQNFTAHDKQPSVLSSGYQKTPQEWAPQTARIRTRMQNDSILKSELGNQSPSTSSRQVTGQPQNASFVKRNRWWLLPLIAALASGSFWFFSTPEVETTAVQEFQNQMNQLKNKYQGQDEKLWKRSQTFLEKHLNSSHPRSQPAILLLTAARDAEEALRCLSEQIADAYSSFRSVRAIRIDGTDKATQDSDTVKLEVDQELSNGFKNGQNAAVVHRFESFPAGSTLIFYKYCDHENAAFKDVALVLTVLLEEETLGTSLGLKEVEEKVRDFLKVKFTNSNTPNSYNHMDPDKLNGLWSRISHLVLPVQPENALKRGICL
Chain of Dickkopf-related protein 1 (Homo sapiens) (O94907 whole entry, looked up): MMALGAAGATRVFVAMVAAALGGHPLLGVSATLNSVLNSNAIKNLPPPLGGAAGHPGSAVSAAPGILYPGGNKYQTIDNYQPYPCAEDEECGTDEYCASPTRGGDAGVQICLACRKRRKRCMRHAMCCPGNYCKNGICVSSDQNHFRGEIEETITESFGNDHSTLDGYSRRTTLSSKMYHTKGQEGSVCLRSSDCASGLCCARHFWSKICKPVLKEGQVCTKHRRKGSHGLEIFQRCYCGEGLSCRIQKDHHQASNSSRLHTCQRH
Chain of Fibroblast growth factor 10 (Homo sapiens) (O15520 whole entry, looked up): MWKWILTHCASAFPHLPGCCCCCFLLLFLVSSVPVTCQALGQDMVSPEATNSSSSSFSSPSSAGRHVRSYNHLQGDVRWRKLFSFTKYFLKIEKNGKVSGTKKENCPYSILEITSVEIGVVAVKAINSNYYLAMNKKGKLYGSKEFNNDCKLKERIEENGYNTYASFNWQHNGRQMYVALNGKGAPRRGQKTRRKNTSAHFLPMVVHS
Chain of Epidermal growth factor receptor (Homo sapiens) (P00533 whole entry, looked up): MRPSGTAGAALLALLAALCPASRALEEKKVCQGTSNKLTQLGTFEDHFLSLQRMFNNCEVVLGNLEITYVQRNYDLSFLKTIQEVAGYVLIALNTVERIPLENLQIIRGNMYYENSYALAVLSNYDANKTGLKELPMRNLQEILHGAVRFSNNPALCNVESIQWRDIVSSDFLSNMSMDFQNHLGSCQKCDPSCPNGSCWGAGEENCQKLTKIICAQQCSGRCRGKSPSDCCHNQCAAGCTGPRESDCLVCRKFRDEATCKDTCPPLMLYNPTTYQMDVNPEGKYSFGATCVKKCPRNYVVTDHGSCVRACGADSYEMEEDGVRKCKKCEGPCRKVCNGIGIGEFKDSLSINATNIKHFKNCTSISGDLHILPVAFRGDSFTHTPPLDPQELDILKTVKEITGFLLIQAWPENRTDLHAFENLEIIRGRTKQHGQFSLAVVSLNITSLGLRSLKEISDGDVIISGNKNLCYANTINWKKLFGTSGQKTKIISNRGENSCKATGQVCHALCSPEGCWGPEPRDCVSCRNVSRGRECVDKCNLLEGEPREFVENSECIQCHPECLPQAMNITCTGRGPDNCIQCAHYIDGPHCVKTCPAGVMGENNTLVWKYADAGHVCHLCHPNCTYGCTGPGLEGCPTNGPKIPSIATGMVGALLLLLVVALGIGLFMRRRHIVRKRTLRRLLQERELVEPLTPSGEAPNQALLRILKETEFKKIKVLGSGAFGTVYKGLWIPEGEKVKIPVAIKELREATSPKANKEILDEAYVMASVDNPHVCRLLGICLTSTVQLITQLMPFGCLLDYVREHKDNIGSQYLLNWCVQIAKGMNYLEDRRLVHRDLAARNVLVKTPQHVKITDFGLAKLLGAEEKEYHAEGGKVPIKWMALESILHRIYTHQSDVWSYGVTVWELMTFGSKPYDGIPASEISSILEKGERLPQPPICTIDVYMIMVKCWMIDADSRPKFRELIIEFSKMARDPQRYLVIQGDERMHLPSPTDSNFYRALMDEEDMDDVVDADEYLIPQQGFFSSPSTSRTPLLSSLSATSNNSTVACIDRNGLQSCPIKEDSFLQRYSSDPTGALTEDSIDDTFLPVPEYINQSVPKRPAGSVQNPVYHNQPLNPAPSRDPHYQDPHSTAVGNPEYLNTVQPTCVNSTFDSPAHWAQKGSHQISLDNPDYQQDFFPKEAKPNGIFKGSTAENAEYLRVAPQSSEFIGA

SMILES | composite z-score [1] | composite z-score [2] | composite z-score [3] | z-score [4] | composite z-score [5] | composite z-score [6] | composite z-score [7] | composite z-score [8] | composite z-score [9] | composite z-score [10] | composite z-score [11] | z-score [12] | composite z-score [13] | composite z-score [14] | composite z-score [15] | composite z-score [16] | composite z-score [17] | composite z-score [18] | composite z-score [19] | composite z-score [20]
CO[C@@H]1C=CCC(=O)N2CCC[C@H]2C(=O)OC[C@H](C)C(=O)OC[C@H]1C | 0.517 | -0.33 | -0.966 | -0.25 (inactive) | 0.243 | 0.396 | 0.612 | 0.875 | 1.26 | 0.358 | 0.172 | 0.182 | 0.96 | -0.594 | -1.16 | -0.202 | -0.352 | -0.216 | 0.568 | -0.0037
CCOC(=O)[C@H](Cc1ccccc1)NC(=O)CCC1CC(OC(=O)NCc2cccc3ccccc23)CC2(CCCC(COC(=O)NCCCN3CCCC3=O)O2)O1 (stereo not given in full) | 0.513 | -0.104 | -0.517 | -1.09 (inactive) | 0.447 | 0.901 | 0.405 | 0.804 | 0.866 | -0.0698 | 1.28 | -0.963 | 0.752 | 0.394 | -0.267 | -0.2 | -0.279 | -0.17 | 0.403 | 0.552
C=C[C@@H](C)[C@@H](O)c1ccc(OCCO)cc1 | 0.886 and 1.38 | -0.265 and -0.238 | 1.09 and 0.349 | 0.26 (inactive) and -1.46 (inactive) | -1.75 and -1.12 | -0.736 and -0.659 | -2.13 and -2.11 | -1.25 and -1.05 | -2.51 and -1.8 | -3.81 and -0.988 | -1.62 and -1.54 | -0.934 and -0.376 | -2.93 and -2.01 | -0.905 and -0.8 | 0.129 and 0.206 | -0.286 and -0.27 | -0.221 and -0.17 | -0.512 and -0.141 | -0.603 and 1.44 | -1.5 and -1.44
C[C@@H](ON=C1[C@H]2CCn3c(=O)n(-c4ccccc4)c(=O)n3[C@H]2[C@H](O)[C@@H]2O[C@H]12)c1cn([C@H](CO)Cc2ccccc2)nn1 | 0.494 | -0.173 | -0.569 | 0.211 (inactive) | 0.416 | 0.438 | 0.419 | 0.572 | 0.462 | -0.0477 | 0.46 | -3.71 | 0.605 | 0.0208 | -0.549 | -0.148 | -0.358 | -0.364 | -0.0609 | 0.24
CCCNC(=O)OC[C@H]1O[C@H](CCON=C(C)CCC(=O)OC[C@H]2O[C@H](C#Cc3ccccc3)C=C[C@@H]2Oc2ccc(C)cc2)C=C[C@@H]1Oc1ccc(OC)cc1 | 0.352 | -0.193 | -0.148 | -0.301 (inactive) | -0.397 | -0.952 | -0.501 | -0.637 | -0.121 | 0.711 | -1.27 | -0.564 | 0.272 | -0.309 | -0.465 | -0.258 | -0.174 | -0.332 | -0.492 | 0.0642
C=CCN(C(=O)C1N(c2c(Cl)cccc2CO)C(=O)C2C(C(=O)O)C3C=CC21O3)c1ccc(OC)cc1 (stereo not given) | 1.51 and -0.251 | -0.0248 and -0.257 | 0.804 and 0.73 | -1.1 (inactive) and -0.88 (inactive) | -1.56 and -2.01 | -1.29 and -0.754 | -1.86 and -2.26 | -1.4 and -2.14 | -1.99 and -2.35 | -1.12 and -3.24 | -0.716 and -1.82 | -1.14 and -0.0856 | -2.79 and -1.79 | -0.746 and -0.798 | -0.0974 and 0.407 | -0.355 and -0.242 | -0.487 and -0.336 | -0.218 and -0.24 | -0.809 and -0.822 | -0.64 and -2.45
C[C@@H]1CC[C@H]2C(=O)N3[C@@H](CC[C@@H](C)[C@@H]3c3ccc(-c4ccco4)cc3)C(=O)N2[C@H]1c1ccc(-c2ccco2)cc1 | 1.22 and 1.69 | 0.289 and 0.596 | 0.0051 and 1.11 | -0.328 (inactive) and -1.24 (inactive) | 0.765 and 1.37 | 1.32 and 1.28 | 0.737 and 1.7 | 1.36 and 1.4 | 1.25 and 1.68 | 1.01 and 1.92 | -0.496 and 0.292 | -0.207 and -0.734 | 0.714 and 1.31 | 1.07 and -0.328 | -0.355 and -1.5 | -0.113 and 0.0579 | 0.166 and -0.0626 | 0.274 and 0.223 | 1.07 and 0.704 | 1.92 and 3.43
Cc1ccc(S(=O)(=O)OC[C@@H]2CN3[C@@H](CC[C@@H](C)[C@@H]3c3ccc(Br)cc3)C(=O)O2)cc1 | 0.257 and 0.321 | 0.151 and 0.128 | -0.234 and -0.289 | 0.479 (inactive) and 0.402 (inactive) | 0.0993 and 0.625 | 0.0442 and 0.372 | 0.352 and 0.49 | 0.0546 and 0.262 | 0.235 and 0.46 | 0.758 and 0.354 | 0.574 and 0.644 | -0.796 and -0.729 | 0.57 and 0.483 | 0.192 and 0.679 | 0.2 and -0.302 | -0.0704 and 0.0194 | -0.237 and -0.16 | -0.172 and -0.0898 | 0.301 and 0.359 | 0.153 and 0.448
C[N+](C)(C)CCCCCCNC(=O)[C@@H]1C[C@@H]2C(=O)N[C@@H](CCCC[N+](C)(C)C)C(=O)N2[C@@H]1c1ccc(O)cc1 | 0.892 and 0.579 | -0.126 and -0.175 | 0.229 and 0.305 | -0.0316 (inactive) and 0.431 (inactive) | 0.606 and 0.803 | -0.115 and 0.255 | 0.0444 and -0.539 | 0.8 and 0.827 | 1.11 and 0.869 | 0.908 and 0.391 | -0.259 and 0.575 | -0.0888 and 0.51 | 0.515 and 0.0005 | -0.529 and -0.759 | 0.458 and -0.85 | -0.144 and -0.13 | -0.304 and -0.221 | -0.0281 and -0.295 | 2.61 and 0.23 | -0.137 and 0.0818
